According to PubChem BioAssay AID488847 (NMMLSC, 2010):
The campaign covered roughly 330,000 compounds. About 1,900 (0.58%) were called active. Shown is part of a subset that was picked to be rich in actives. A number with no mark means an inactive call.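 Rule for the calls: active = inhibition of aptamer binding above 40%, roughly 3 SD of noise, on plates passing a quality check; inactive = the rest.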

biological target: Beta-adrenergic receptor kinase 1 (Homo sapiens) (UniProt P25098); experiment: compounds blocking aptamer binding on GRK2 – biochemical, human GRK2, bead flow cytometry, HTS, primary screen (AID 488847); details: FAM-aptamer displacement from GRK2, at 10 µM, stronger effect = higher value;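 note: median bead fluorescence of bound FAM aptamer so fluorescent compounds give negative values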
Sequence (P25098 whole entry, looked up): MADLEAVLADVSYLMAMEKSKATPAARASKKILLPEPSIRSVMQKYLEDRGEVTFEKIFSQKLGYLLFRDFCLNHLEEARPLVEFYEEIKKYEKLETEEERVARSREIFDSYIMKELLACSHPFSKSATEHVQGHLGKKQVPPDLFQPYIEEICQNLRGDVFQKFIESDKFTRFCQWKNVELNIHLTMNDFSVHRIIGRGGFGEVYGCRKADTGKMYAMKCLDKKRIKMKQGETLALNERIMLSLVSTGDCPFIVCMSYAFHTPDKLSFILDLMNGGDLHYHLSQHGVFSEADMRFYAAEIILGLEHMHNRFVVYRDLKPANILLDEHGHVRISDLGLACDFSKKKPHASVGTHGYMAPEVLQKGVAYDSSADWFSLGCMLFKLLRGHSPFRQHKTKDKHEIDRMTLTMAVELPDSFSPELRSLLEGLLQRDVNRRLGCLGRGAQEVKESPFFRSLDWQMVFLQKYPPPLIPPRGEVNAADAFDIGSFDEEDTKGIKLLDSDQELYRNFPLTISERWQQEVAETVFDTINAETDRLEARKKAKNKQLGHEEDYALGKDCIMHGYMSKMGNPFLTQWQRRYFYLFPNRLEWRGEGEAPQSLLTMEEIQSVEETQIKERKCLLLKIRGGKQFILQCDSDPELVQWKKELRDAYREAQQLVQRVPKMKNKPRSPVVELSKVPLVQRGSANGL

Structure (SMILES)	inhibition of aptamer binding
CCC(=O)Nc1ccccc1C(=O)N1CCN(Cc2ccccc2)CC1	2%
O=C(Oc1ccc2c(c1)CCC2)N1CCOCC1	0%
O=C(CCc1n[nH]c(=O)[nH]c1=O)N/N=C/c1ccc(Br)o1	0%
COc1ccc(S(=O)(=O)NCC(c2ccc(C)cc2)N2CCN(C)CC2)cc1OC (stereo not given)	0%
CC(OC(=O)/C=C/c1ccccc1)C(=O)NC1CCCCC1C (stereo not given)	0%
C1=C(CCNc2ncnc3c2cnn3-c2ccccc2)CCCC1	0%
COC(=O)N/N=C/c1ccc(/C=N/NC(=O)OC)cc1	87% (active)
CN(C)CC(C)(C)CNC(=O)c1cc(Br)cc(Br)c1O	6%
Cc1ccc(S(=O)(=O)N2CCCC(C(=O)N3CCN(C)CC3)C2)cc1 (stereo not given)	4%
O=C(CNC(c1ccccc1)c1ccccc1)Nc1ccc(F)cc1	1%
COc1ccc(Nc2ncnc3sc(C)cc23)cc1	0%
O=C(CCNC(=O)c1ccccc1)NN=Cc1ccc(Br)o1	58% (active)
CC(C)=C(NC(=O)c1ccco1)C(=O)NCCc1nc2ccccc2[nH]1	0%
O=c1c([N+](=O)[O-])cccn1Cc1ccc(F)cc1Cl	0%
Cn1c(=O)c2c(nc(N3CCOCC3)n2CCNC2=NCCC2)n(C)c1=O	83% (active)
CCOC(=O)CN(C(=O)CN1CCOCC1)c1ccc(Br)cc1	0%
O=C1CCCC2=C1C(c1cccs1)CC(=O)N2c1ccc(F)cc1 (stereo not given)	0%
CC(C)CN(C(=O)COC(=O)c1ccc2ccccc2c1)c1c(N)n(Cc2ccccc2)c(=O)[nH]c1=O	0%
Nc1cc(N2CCCCCC2)c2nonc2c1[N+](=O)[O-]	0%
O=C(Nc1ccc(-c2nnc(-c3ccccc3)o2)cc1)c1ccc(Br)o1	92% (active)

Structure (SMILES)	inhibition of aptamer binding
Cc1nnc(NC(=O)CCC(=O)N2CCC(C)CC2)s1	2%
O=C(c1ccc(Cl)cc1)c1ccc(OCC(O)CN2CCCCC2)cc1 (stereo not given)	43% (active)
O=S(=O)(c1ccc(NC(=S)NN=C(C2CC2)C2CC2)cc1)N1CCOCC1	1%
CN(Cc1ccccc1)C(=O)c1ccc(COc2ccccc2)cc1	0%
CC(=O)c1ccc(N2CCN(C(=O)CCc3ccccc3)CC2)cc1	0%
O=C(N/C(=C/c1ccc(Cl)cc1)C(=O)N1CCCCC1)c1ccco1	0%
CC(C)(C)OC(=O)N/N=C/c1ccc(C(=O)O)cc1	0%
COc1cc(C(=O)N(Cc2ccc(N(C)C)cc2)C2CCS(=O)(=O)C2)cc(OC)c1OC (stereo not given)	0%
COc1cc(NC(=O)c2[nH]cnc2C(N)=O)cc(C(=O)Nc2cccc(C(F)(F)F)c2)c1	0%
Nc1ccc2nc3c(=O)[nH]c(=S)[nH]c3nc2c1	70% (active)
CC(=O)c1ccc(OCC(O)CN2CCN(S(=O)(=O)c3cccc(Br)c3)CC2)cc1 (stereo not given)	88% (active)
CCCCN(C(=O)c1ccc(C)o1)c1c(N)n(CCCC)c(=O)[nH]c1=O	0%
CCOC(=O)N1CCN(C(=O)c2ccc(CN(c3ccc(C)c(C)c3)S(C)(=O)=O)cc2)CC1	3%
O=C(CN1CCN(S(=O)(=O)c2ccc(Cl)s2)CC1)NCc1ccc(Cl)cc1	2%
Cc1ccc(NC(=O)COc2ccc(/C=C3/NC(=O)NC3=O)cc2)cc1	0%
O=C1CCCN1C(=O)COc1ccc([N+](=O)[O-])cc1	1%
Cc1ccccc1NC(=O)c1cnn(-c2ccccc2)c1NC(=O)c1ccco1	3%
CC(Sc1nnc(-c2ccccc2F)n1C1CC1)C(N)=O (stereo not given)	0%
CCOC(=O)c1ccc(NC(=O)c2c(NCc3ccccc3)[nH]c(=O)[nH]c2=O)cc1	5%
O=C(CNC(=O)c1n[nH]c2ccccc12)Nc1cc(Cl)ccc1Cl	0%

Structure (SMILES)	inhibition of aptamer binding
Cc1nnc(SCC(=O)N2c3ccccc3C(C)(c3ccc(Cl)cc3)CC2(C)C)s1 (stereo not given)	72% (active)
Cc1ccc(S(=O)(=O)N2CCN(CC(=O)N/N=C/c3cc([N+](=O)[O-])ccc3Cl)CC2)cc1	0%
CSc1nc2ccccc2c(=O)n1Cc1ccc(F)cc1	76% (active)
S=C(NNC(=S)NC1CC2CCC1C2)NC1CC2C=CC1C2 (stereo not given)	0%
Cc1ccccc1CSc1nnc(-c2ccccc2)c(=O)[nH]1	3%
CC(=O)N1CCN(CC(=O)Nc2ccc(C)c(F)c2)CC1	1%
CC(=O)Nc1cccc(C(=O)OCC(=O)c2ccc3c(c2)OCO3)c1	0%
O=C(OCc1ccccc1F)c1ccc2c(c1)OCCO2	0%
Cc1ccc(/C=C2/SC(=S)N(CCC(=O)NCCCN3CCOCC3)C2=O)cc1	5%
CC(c1nnc(SCC(=O)Nc2sccc2C#N)n1-c1ccc(Cl)cc1)N(C)C (stereo not given)	0%
CCNS(=O)(=O)c1ccc(CCC(=O)N2CCN(c3cc(Cl)ccc3C)CC2)cc1	0%
COc1ccc(CCNC(=O)c2ccc(CS(=O)(=O)c3ccc(Br)cc3)o2)cc1OC	1%
CC(C)(C)NC(=O)Cn1nnc(-c2ccccc2Cl)n1	2%
COCc1ccc(CN2CCC(Oc3ccc(C(=O)NCc4ccccn4)cc3)CC2)o1	0%
O=C(C1CCCN(S(=O)(=O)c2ccc([N+](=O)[O-])cc2)C1)N1CCCCC1 (stereo not given)	53% (active)
O=C(CSc1nc2ccccc2c(=O)n1Cc1ccc(F)cc1)NCC1CCCO1 (stereo not given)	0%
CCN1/C(=C\c2ccc3ccccc3[n+]2CC)Sc2cc(C)ccc21	96% (active)
O=C(NC1CC1)C1=C[C@H](c2coc3ccccc3c2=O)C[C@H](OCCCCO)O1	2%
O=C(CSc1nc2ccccc2c(=O)n1-c1ccc(F)cc1)NC1CC1	0%
CC1CCN(C(=S)NC2CC3CCC2C3)CC1 (stereo not given)	67% (active)
